D1 agonist: Allosteric Agonists of the Human D1 Dopamine Receptor: qHTS; HEK293 T-REx D1 cells, calcium flux, agonist mode; activation, % at 2 µM; D(1A) dopamine receptor (Homo sapiens), P21728; 360,000 compounds, 1% hits; AID 504660, 2011
Target sequence (P21728 whole entry, looked up): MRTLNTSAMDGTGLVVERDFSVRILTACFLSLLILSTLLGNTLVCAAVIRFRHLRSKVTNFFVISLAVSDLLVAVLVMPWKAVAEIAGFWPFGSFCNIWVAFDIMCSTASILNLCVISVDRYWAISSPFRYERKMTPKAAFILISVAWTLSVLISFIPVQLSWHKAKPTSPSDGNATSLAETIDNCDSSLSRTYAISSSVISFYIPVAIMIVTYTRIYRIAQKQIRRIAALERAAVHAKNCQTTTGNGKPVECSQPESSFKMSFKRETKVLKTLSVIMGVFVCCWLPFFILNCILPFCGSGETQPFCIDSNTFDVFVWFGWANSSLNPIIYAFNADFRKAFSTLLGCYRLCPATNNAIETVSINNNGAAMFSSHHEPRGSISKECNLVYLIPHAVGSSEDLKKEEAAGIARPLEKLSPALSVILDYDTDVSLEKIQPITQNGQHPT
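Agonism was scored from calcium flux recorded over 180 s (1 read/s) after pintool compound addition, following a 10-cycle baseline. Cells were inducible force-coupled HEK293 TREx D1, plated overnight at 30 C and loaded with no-wash calcium dye.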
D1 PAM: Potentiators of Human D1 Dopamine Receptor: qHTS; D(1A) dopamine receptor (Homo sapiens), P21728; HEK293 TREx D1 cells, calcium flux, dopamine EC20 potentiation; potentiation, % at 10 µM; 360,000 compounds, 0.036% hits; AID 504651, 2011; in the data active means potentiation above about 30%
D1 antag: Antagonist of Human D 1 Dopamine Receptor: qHTS; activity change, negative = inhibition, % at 10 µM; 360,000 compounds, 3.2% hits; D(1A) dopamine receptor (Homo sapiens), P21728; HEK293 TREx D1 cells, calcium flux, dopamine EC80; hits give low values; AID 504652, 2011; in the data active means activity change below about -30%
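HEK293 T-REx cells expressing inducible, force-coupled D1 receptor; no-wash Ca dye, 30–90 min RT. Cmpd → 180 s read at 1 Hz → EC80 DA → 180 s read.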
TRHR enhancer: qHTS for Small Molecule Agonists and Allosteric Enhancers of Human TRH Receptor: Primary Screen for Enhancers | enhancement, % at 2 µM | AID 493056, 2011 | Thyrotropin-releasing hormone receptor (Homo sapiens), P34981 | TRHR cells, fluo-8 calcium fluorescence, EC20 TRH enhancement | 360,000 compounds, 0.66% hits; in the data active means enhancement above about 30%
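Enhancer read-out: after compound pinning and an initial kinetic agonist-mode read, an EC20 of TRH (10 nM final) was injected and fluo-8 calcium signal (Ex 480/Em 530) followed at 1 s/cycle for 100 cycles in TRHR-expressing cells.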
TRHR ag: qHTS for Small Molecule Agonists and Allosteric Enhancers of Human TRH Receptor: Primary Screen for Agonists; Thyrotropin-releasing hormone receptor (Homo sapiens), P34981; TRHR cells, calcium flux fluo-8, FDSS agonist mode; activation, % at 2 µM; 360,000 compounds, 0.18% hits
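Steps: seed TRHR cells overnight; add fluo-8 no-wash Ca dye, RT 30 min–1.5 h; record 10 s baseline; pin-transfer compounds; monitor fluorescence 1 cycle/s for the agonist window. Calcium increases flag candidate agonists.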
Epigenetic derep: Quantitative High-Throughput Screen for Regulators of Epigenetic Control; murine LDR cells, GFP reporter derepression, 30 h; Potency, µM (titrated, usually from 53.9 µM), hits mostly activators; 280,000 compounds, 0.2% hits; AID 1865, 2009; active means well fitted activation curve with a large enough effect; further: nearly all actives have a fitted effect of over 60% in size
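Readout is the number of GFP-expressing murine LDR cells, counted by cytometry following washing. Cells were treated with compound for 30 h at 37 C; the stably integrated CMV-GFP locus is normally silent.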
Of the large screens only hits and unclear results are named; the others gave an inactive call; ! = not confirmed by another sample. The list is not random: actives were taken first. Their share in the collection is about 4.6%. Unless noted, no stated cut-off is given here; in the data, active means activation above about 30%; inactive means the rest.

C=C(C)[C@H]1CC=C(CO)CC1	none (no result: D1 agonist, D1 PAM, D1 antag, TRHR enhancer, TRHR ag)
Cc1ccc(S(=O)(=O)N2CCOCC2)cc1NC(=O)COC(=O)CCn1c(C)csc1=O	none (no result: Epigenetic derep)
CCCCCCOc1ccc(NC(=O)CC2C(=O)N(CC)C(=S)N2Cc2ccco2)cc1 (centres undefined)	D1 antag -40
CCOC(=O)Cn1cc(/C=C(/C#N)C(=O)NC(C)C)c2ccccc21	D1 antag -33.4
Cc1ccc(C)c(OCc2nc3ccccc3[nH]2)c1	none
CC1CCCN(C(=O)Cn2ncc3c([nH]c4ccccc43)c2=O)C1 (centres undefined)	none
COc1ccc(NC(=O)CC2C(=O)N(c3cccc(OC)c3)C(=O)N2CCC2=CCCCC2)cc1 (centres undefined)	none
Cc1ccc(N=Cc2sc(O)c3ccccc23)cc1	D1 agonist 302, D1 antag -39, TRHR ag 66, Epigenetic derep 16µM
O=[N+]([O-])/C(=C\Nc1ccccc1)S(=O)(=O)c1ccccc1	D1 antag -88
CN1CCN(CCCNC(=O)c2cnn(-c3ccccc3)c2C2CCN(C(=O)OC(C)(C)C)CC2)CC1	none
O=C(C1=C[C@@H](c2ccc(Br)cc2)C[C@@H](OCCCCO)O1)N1CCOCC1	D1 antag -69.8
CN1CCN(S(=O)(=O)c2ccc(NC(=O)c3ccc(Br)o3)cc2)CC1	none
Cc1cccc(-n2c(=O)c3c(c4cc(C)ccc4n3C)n(Cc3ccccc3F)c2=O)c1	Epigenetic derep inconclusive
COc1ccc2nc(SCC(=O)N3CC(=O)Nc4ccccc43)c(C#N)cc2c1	D1 agonist 32, D1 antag -30, Epigenetic derep inconclusive
CN1CCN(c2ccccc2NC(=O)Cn2ncc3c([nH]c4ccccc43)c2=O)CC1	none (no result: Epigenetic derep)
CCOc1ccc(CCNC(=O)c2cc(=O)[nH]c3ccc(S(=O)(=O)N4CCCCC4)cc23)cc1OCC	none
O=C(Cc1ccc([N+](=O)[O-])cc1)N1CCN(c2ccc([N+](=O)[O-])cc2)CC1	none (no result: Epigenetic derep)
CC(=O)Nc1nonc1-c1nnc(SCC(=O)Nc2cccc(F)c2)n1-c1ccccc1	none
CN(C)CCNS(=O)(=O)c1ccc(N2CCc3ccccc32)c([N+](=O)[O-])c1	D1 agonist 64 (no result: Epigenetic derep)
C=C[C@](C)(O)CCC1C(=C)CC(OC(C)=O)C2C(C)(C)CCCC12C (some centres undefined)	none (no result: D1 agonist, D1 PAM, D1 antag, TRHR enhancer, TRHR ag)
COc1ccc2c(c1)CC(NC(=O)Nc1ccc(NC(C)=O)cc1)CO2 (centres undefined)	none
COc1ccc(-c2nc(N3CCN(S(=O)(=O)c4ccc(F)cc4)CC3)c3ccccc3n2)cc1	D1 antag -31, TRHR enhancer 39 (no result: Epigenetic derep)
CCOC(=O)c1cccc(NC(=O)Nc2c(C)n(C)n(-c3ccccc3)c2=O)c1	none
Cc1ccc(C)c(N2CCN(c3nc4ccc(Cl)cc4n4cnnc34)CC2)c1	none
COc1ccc(CN(C(=O)c2cc(=O)c3ccccc3o2)C2CCS(=O)(=O)C2)cc1OC (centres undefined)	D1 antag -36.9!
CC(C)=CCC1=C(O)c2ccccc2C(=O)C1=O	none (no result: D1 agonist, D1 PAM, D1 antag, TRHR enhancer, TRHR ag)
Cc1ccccc1NC(=O)CCn1nc(-c2ccccc2)c2ccccc2c1=O	none
CC[n+]1c(/C=C2/C=C(C)CC(C)C2)sc2ccccc21 (centres undefined)	none
Cc1c(C(C)(C)C)sc(=NC(=O)c2ccccc2O)n1C	none (no result: Epigenetic derep)
CCn1c(NCc2ccco2)nc2ccccc21	none
CCN(C(=O)COC(=O)c1ccccc1NCCO)c1cccc2ccccc12	D1 antag -43 (no result: Epigenetic derep)
CCC1(c2ccc(F)cc2)NC(=O)N(CC(=O)N(CCC#N)c2ccccc2)C1=O (centres undefined)	TRHR enhancer 31.2 (no result: Epigenetic derep)
CCc1ccc(C2(C)SC(NC(C)=O)=NN2C(C)=O)cc1 (centres undefined)	D1 agonist 56
CC1=C/C(=C\C=C(C#N)C#N)N(C)c2ccccc21	D1 agonist 45, D1 antag -35, Epigenetic derep inconclusive
Cc1cc2c(s1)c1cnn(Cc3cccc(Br)c3)c(=O)c1n2C	none (no result: Epigenetic derep)
O=c1c2ccccc2sn1-c1cc(S(=O)(=O)N2CCOCC2)ccc1N1CCCC1	D1 agonist 90
Cc1ccc(Oc2coc3cc(OCC(=O)NC4CCCCC4)ccc3c2=O)cc1	none
O=c1c2ccccc2nnn1Cc1ccc(F)cc1	none
CN1/C(=C/C=C(C#N)C#N)C(C)(C)c2ccccc21	D1 agonist 116
COC(=O)c1ccc(NC(=O)Nc2nnc(N(C)C3CCCCC3)s2)cc1	D1 antag -54.7
O=C(N/N=C/c1ccc(O)cc1)c1ccc(NC(=O)c2ccccc2Br)cc1	D1 antag -47
O=C1NC(=S)S/C1=C/c1ccc(Oc2cnccn2)cc1	none
Cc1cc(C(=O)N/N=C/c2c(C)[nH]c3ccccc23)n[nH]1	none
O=C(NCc1ccc(Cl)cc1)C(=O)NCC(c1cccnc1)N1CCN(c2ccccc2)CC1 (centres undefined)	none
Cc1ccc(CSC2=Nc3ccccc3C3=NC(CC(=O)NCc4ccc5c(c4)OCO5)C(=O)N23)cc1 (centres undefined)	D1 antag -61
COC(=O)C1=C(C)N(Cc2ccc(OC)cc2)C(=O)/C1=C\c1ccco1	D1 antag -34.3, Epigenetic derep inconclusive
Cc1ccc(S(=O)(=O)N2CCCN(Cc3nc4ccccc4c(=O)[nH]3)CC2)cc1	none (no result: Epigenetic derep)
CC(C)OC(=O)/C(C#N)=C/c1cn(C)c2ccccc12	D1 antag -38.7
CCc1cc2c(=O)c(-c3nc(C)cs3)coc2cc1OC(C)C(=O)NCCO (centres undefined)	D1 antag -33
CC(=O)N=Cc1c(C)c(C#N)c(=O)n(C)c1O	D1 antag -56.7
C[C@@H]1CN(CCCn2c3ccccc3c3ccccc32)C[C@H](C)N1	D1 agonist 40
CCC12CN3CC(C)(CN(C1)C3c1ccccc1C)C2=O (centres undefined)	none
CC(=O)C1=C(c2ccc(Cl)c(Cl)c2)N(C(C)=O)n2cnnc2S1	none (no result: D1 antag)
CN1CCN(S(=O)(=O)c2cccc(C(=O)Nc3nc(-c4ccccc4)cs3)c2)CC1	D1 antag -32
CCOC(=O)CSc1nnc(CNC(=O)c2ccc(S(=O)(=O)N3CCCC3)cc2)n1C	D1 agonist 54
O=C(CN1C(=O)c2cccnc2C1=O)c1ccccc1	D1 antag -31
NC(=O)NCc1ccccc1Cl	D1 antag -38.0
Cc1[nH]nc2c1C1(CCOCC1)C(C#N)=C(N)O2	none
Cn1c(=O)oc2cc(S(=O)(=O)N3CCCC(C(=O)N4CCN(c5ccc(Cl)cc5)CC4)C3)ccc21 (centres undefined)	D1 antag -34
CCc1ccc(C2c3c(-c4cc(C)ccc4O)n[nH]c3C(=O)N2Cc2cccnc2)cc1 (centres undefined)	none
COC(=O)c1cc(S(=O)(=O)NCC2CCN(Cc3cccc(F)c3)CC2)cn1C	D1 antag -39!
CCc1ccc(Cn2nnc(C(=O)Nc3ccc(C)cc3)c2N)cc1	none

Screening data: PubChem BioAssay, National Center for Advancing Translational Sciences (NCATS)
